The nature of assay [1]: Primary qHTS for inhibitors of nuclear receptor binding SET domain protein 2 (NSD2) in an isogenic RCH-ACV NSD2 p.E1099K mutant (9B) (AID 1645876). A general note: In qHTS, concentration-response curves come from the screen itself.
Assay [2] in a line: Primary qHTS for inhibitors of nuclear receptor binding SET domain protein 2 (NSD2) in an RCH-ACV wild type WT cells (2C) (AID 1645877). Also: potency is read from the fitted curve at half-maximal effect.

Results filed as inconclusive are left out. Values without a mark were called inactive. Active and inactive are the calls of the source. Calls follow the shape of the dose curve; as a rule, active = well fitted curve in the direction sought with a large enough effect; inconclusive = small, poorly fitted or top-dose-only effect, or another doubt; inactive = no such curve, though single readings can be large; an effect the other way counts as inactive or inconclusive. Where a SMILES comes first, the peptide text is derived from it. [ ]: non-standard residue; d: D form. PhLac = O=C(O)[CH](O)Cc1ccccc1; NMeV = CN[CH](C(=O)O)C(C)C
% is scaled to controls: 0 for no effect and ±100 for the full control effect.
Also: nearly all actives have a fitted effect of over 70% in size.

With `Cc1coc2c1CC1OC1(C)CCC1OC1(C)C2` (stereo not given), the Potency entry in assay [1] and in assay [2] was “inactive” in each case.

Turning to `CC1(C)CC[C@]2(C(=O)O[C@@H]3O[C@H](CO)[C@@H](O)[C@H](O)[C@H]3O)CC[C@]3(C)C(=CCC4[C@@]5(C)C[C@@H](O)[C@H](O)[C@@](C)(CO)C5CC[C@]43C)C2C1` (stereo not given in full), the Potency entry in assay [1] and in assay [2] was “inactive” each time.

Consider `CCN[C@@H]1C[C@H](N)[C@@H](O[C@H]2OC(CN)=CC[C@H]2N)[C@H](O)[C@H]1O[C@H]1OC[C@](C)(O)[C@H](NC)[C@H]1O`, for which the Potency result in assay [1] and in assay [2] was “inactive” throughout.

Turning to `c1ccc(Cc2ncc3c(n2)CCNCC3)cc1`, the Potency result in assay [1] and in assay [2] was “inactive” in each case.

Turning to `CC1(C)CCC2(C(=O)OC3OC(COC4OC(CO)C(O)C(O)C4O)C(O)C(O)C3O)CCC3(C)C(=CCC4C5(C)CCC(O)C(C)(C(=O)O)C5CCC43C)C2C1O` (stereo not given), the activity change, negative = viability loss in assay [1] is 0.116% [at 9.23 µM]. The outcome in assay [2] is “inactive [at 9.23 µM]”.

As to `CC(C)C(C(=O)N1CCCC1C(=O)O)N(C)C(=O)C(O)Cc1ccccc1` (stereo not given) (H-[PhLac]-[NMeV]-Pro-OH; configuration not given here), the Potency entry in assay [1] and in assay [2] was “inactive” throughout.

As for `CCCCS(=O)(=O)Nc1ncnc(OCCOc2ncc(Br)cn2)c1-c1ccc(Br)cc1`, the Potency entry in assay [1] and in assay [2] was “inactive” in each case.

For `C[C@@H]1O[C@@H](OC[C@H]2O[C@@H](OCCc3ccccc3)[C@H](O)[C@@H](O)[C@@H]2O)[C@H](O)[C@H](O)[C@H]1O`, the Potency entry in assay [1] and in assay [2] was “inactive” each time.

As for `COC1=CC(=O)O[C@@H](CCc2ccccc2)[C@@H]1O`, the Potency result in assay [1] and in assay [2] was “inactive” throughout.

As for `CC1OC(OC2C(O)C(C(=O)O)OC(OC3CCC4(C)C(CCC5(C)C4C=CC4=C6CC(C)(C)CC(O)C6(C)CCC45C)C3(C)C)C2OC2OCC(O)C(O)C2O)C(O)C(O)C1O` (stereo not given), the outcome in assay [1] and in assay [2] was “inactive [at 9.23 µM]” in each case.

For the compound `COc1cc(C2Oc3c(O)cc(CCCO)cc3C2CO)ccc1O[C@H]1O[C@H](C)[C@@H](O)[C@H](O)[C@@H]1O` (stereo not given in full), the Potency entry in assay [1] and in assay [2] was “inactive” throughout.

As for `CCOC(=O)c1ccc(N(C)c2csc(-c3ccccc3)n2)cc1`, the Potency entry in assay [1] and in assay [2] was “inactive” in each case.

Take `C/C=C/C=C/C=C/C(=O)O[C@@H]1[C@@H](OC)C2=C(C(=O)N(C(C)C(=O)O)C2)[C@@]2(C)CCCC(C)(C)[C@H]12` (stereo not given in full): the Potency result in assay [1] and in assay [2] was “inactive” in each case.

Consider `CC(C)[C@H]1CCC(CO)=C[C@@H]1/C=C(\CO)C(=O)O`, for which the Potency result in assay [1] and in assay [2] was “inactive” in each case.

`CC1CCC2(C(=O)OC3OC(CO)C(O)C(O)C3O)CCC3(C)C(=CCC4C5(C)CC(O)C(O)C(C)(C(=O)O)C5CCC43C)C2C1(C)O` (stereo not given): the Potency entry in assay [1] and in assay [2] was “inactive” in each case.

Turning to `CC(CCC1C(C(=O)O)=CC(=O)CC1(C)C)O[C@@H]1O[C@H](CO)[C@@H](O)[C@H](O)[C@H]1O` (stereo not given in full), the Potency result in assay [1] and in assay [2] was “inactive” in each case.

For `NCc1ccc(OCCCc2sc(-c3ccc4c(c3)/C(=N/Nc3nc5ccccc5s3)CCC4)nc2C(=O)O)cc1`, the Potency result in assay [1] was “inactive”. In addition, the Potency in assay [2] was 5.15 µM (active).

As for `CC(C)[C@@H](C)/C=C/[C@@H](C)[C@H]1CC[C@H]2C3=CC=C4C[C@@H](O)CC[C@]4(C)[C@H]3CC[C@]12C`, the Potency result in assay [1] and in assay [2] was “inactive” in each case.

Take `COc1ccc(/C=C/C(=O)O[C@H]2[C@@H]3C=CO[C@@H](O[C@@H]4O[C@H](CO)[C@@H](O)[C@H](O)[C@H]4O)[C@@H]3[C@@]3(CO)O[C@@H]23)cc1O`: the Potency result in assay [1] and in assay [2] was “inactive” throughout.

Regarding `CC(C)=CC/C=C(/C)[C@H]1CC[C@]2(C)[C@@H]1[C@H](O)CC1[C@@]3(C)CC[C@H](O)C(C)(C)[C@@H]3[C@@H](O[C@@H]3O[C@H](CO)[C@@H](O)[C@H](O)[C@H]3O[C@@H]3O[C@@H](C)[C@H](O)[C@@H](O)[C@H]3O)C[C@]12C` (stereo not given in full), the Potency result in assay [1] and in assay [2] was “inactive” in each case.

Take `C=C(C)C1CC2(CO)C(=CC1=O)CCC(O)C2C` (stereo not given): the Potency entry in assay [1] and in assay [2] was “inactive” throughout.

`C=C[C@H]1[C@H](O[C@@H]2O[C@H](CO[C@@H]3OC[C@](O)(CO)[C@H]3O)[C@@H](O)[C@H](O)[C@H]2O)OC=C2C(=O)OCC[C@H]21`: the Potency result in assay [1] and in assay [2] was “inactive” each time.

In the case of `COC1CCCC/C(C)=C/C2C=C(C)C(C)C3C(CC(C)C)NC(=O)C23C(=O)C1` (stereo not given), the Potency result in assay [1] and in assay [2] was “inactive” each time.

As to `C[C@@H]1C[C@H](O[C@@H]2O[C@H](CO[C@@H]3OC[C@](O)(CO)[C@H]3O)[C@@H](O)[C@H](O)[C@H]2O)CC(C)(C)[C@H]1/C=C/[C@@H](C)O`, the Potency entry in assay [1] and in assay [2] was “inactive” throughout.

Regarding `C[C@@H]1O[C@@H](O[C@H]2[C@H](OC(=O)[C@]34CCC(C)(C)C[C@H]3C3=CCC5[C@@]6(C)C[C@H](O)[C@H](O[C@@H]7O[C@H](CO)[C@@H](O[C@@H]8O[C@H](CO)[C@@H](O)[C@H](O)[C@H]8O)[C@H](O)[C@H]7O)[C@@](C)(CO)C6[C@H](O)C[C@@]5(C)[C@]3(C)C[C@H]4O)OC[C@H](O)[C@@H]2O)[C@H](O)[C@H](O)[C@H]1O[C@@H]1OC[C@@H](O)[C@H](O[C@@H]2OC[C@](O)(CO)[C@H]2O)[C@H]1O` (stereo not given in full), the activity change, negative = viability loss in assay [1] was -3.67% [at 9.23 µM]. Also, the activity change, negative = cell killing in assay [2] is 2.2% [at 9.23 µM].

Values taken from PubChem BioAssay (NCATS).
